In PubChem BioAssay (Tox21):
Inconclusive results are not listed. Activity calls are given as the source filed them. Unless noted, the call rests on the fitted dose curve; in most records, active means well fitted curve in the direction sought with a large enough effect in the repeat runs; inconclusive means weak or mixed curves; inactive means no such curve, though single readings can be large; an effect the other way counts as inactive or inconclusive.

Columns and labels:
[1] = qHTS assay to identify small molecule antagonists of the estrogen receptor beta (ER-beta) signaling pathway - cell viability counter screen (AID 1259382); further: series mostly up to about 92 µM; nearly all actives have a fitted effect of over 55% in size
How it was run: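 Agonist-stimulated (1nM E2) ER-beta-UAS-bla HEK293T cells are incubated with library compounds for 16 hr at 37C. Cell viability is then assessed in the reporter-assay wells by adding CellTiter-Glo and reading luminescence after 30 min.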

[2] = biological target: Progesterone receptor (Homo sapiens) (UniProt P06401); test: qHTS assay to identify small molecule antagonists of the progesterone receptor (PR) signaling pathway (AID 1346795; active means well fitted inhibition curve with a large enough effect in the signal ratio in the repeat runs, not every such curve was filed as active; the % refers to the signal ratio)
How it was run: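 Beta-lactamase reporter, HEK293T PR-UAS-bla line; 2% charcoal-stripped FBS; 6 hr pre-incubation, 37C/5% CO2. Compound + R5020 1 nM final, 16 hr. LiveBLAzer B/G FRET substrate, 2 hr RT; fluorescence intensity read.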

[3] = qHTS assay to identify small molecule antagonists of the progesterone receptor (PR) signaling pathway - cell viability counter screen (AID 1346798); further: series mostly up to about 92 µM; nearly all actives have a fitted effect of over 50% in size
How it was run: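 Luminescence readout (CellTiter-Glo, 30 min, RT) of viability in PR-UAS-bla HEK293T cells exposed to compound and R5020 agonist for 16 hr at 37C, 5% CO2; run in the same wells as the beta-lactamase reporter read.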

[4] = qHTS assay to identify small molecule agonists of the progesterone receptor (PR) signaling pathway - cell viability counter screen (AID 1346799; calls by dose curve; further: nearly all actives have a fitted effect of over 45% in size)
How it was run: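 HEK293T PR-UAS-bla, 3,000 cells/well, 2% charcoal-stripped FBS; 6 h settle, compound 16 h at 37C/5% CO2; LiveBLAzer 2 h RT, then CellTiter-Glo 30 min RT, luminescence read.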

[5] = qHTS assay to identify small molecule antagonists of the TGF-beta/Smad signaling pathway - cell viability counter screen (AID 1346824); further: nearly all actives have a fitted effect of over 50% in size
How it was run: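 SBE-bla HEK 293T cells, incubated overnight, then compound plus 0.25 ng/mL TGF-beta1 (stock added) for 5 hr at 37 C. Viability was read in the same wells by CellTiter-Glo luminescence after 30 min at room temperature.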

[6] = qHTS assay to identify small molecule agonists of the TGF-beta/Smad signaling pathway - cell viability counter screen (AID 1346829); further: top concentration of the series differs between compounds; nearly all actives have a fitted effect of over 45% in size
How it was run: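 Cytotoxicity counter screen: CellTiter-Glo luminescence (30 min, room temperature) measured in the SBE-bla HEK 293T reporter wells after 5 hr compound treatment at 37 C and the 2 hr substrate step.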

[7] = qHTS assay to identify small molecule agonists of the TGF-beta/Smad signaling pathway (AID 1346859; active means well fitted activation curve with a large enough effect in the signal ratio in the repeat runs, not every such curve was filed as active; the % refers to the signal ratio; further: series mostly up to about 77 µM)
How it was run: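 Read-out: fluorescence at 460 and 530 nm (405 nm excitation) after a 2 hr room-temperature incubation with beta-lactamase FRET substrate. SBE-bla HEK 293T cells had been treated with test compounds for 5 hr at 37 C.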

[8] = biological target: Thyrotropin-releasing hormone receptor (Homo sapiens) (UniProt P34981); test: qHTS assay to identify small molecule antagonists of the thyrotropin-releasing hormone receptor (TRHR) signaling pathway (AID 1346877; active means well fitted inhibition curve with a large enough effect in the repeat runs, not every such curve was filed as active; further: series mostly up to about 51 µM)
How it was run: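 Screening used HEK293 cells engineered with TRHR, with a brief 5 min room-temperature compound exposure preceding addition of TRH to 1 nM. The read-out was kinetic calcium-dye fluorescence, concentration-response from 15 doses in triplicate.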

[9] = biological target: Thyrotropin-releasing hormone receptor (Homo sapiens) (UniProt P34981); test: qHTS assay to identify small molecule agonists of the thyrotropin-releasing hormone receptor (TRHR) signaling pathway (AID 1346891; calls by dose curve;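 further: HEK293 cells expressing TRHR with calcium dye readout; series mostly up to about 58 µM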)
How it was run: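 HEK293/TRHR cells, 1500 per well, 18 h 37 °C; Ca dye 2 h 37 °C; pin-tool compound addition (agonist mode); kinetic fluorescence 3 min, 1 s reads; 15 concentrations, triplicate.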

[10] = Caspase-3/7 induction in HepG2 cells by small molecules, qHTS assay (AID 1346978); further: nearly all actives have a fitted effect of over 15% in size
How it was run: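 Wild-type HepG2 cells, 2,000/well, settled 5 hr at 37 C and 5% CO2, then compound-treated for 17 hr; caspase-3/7 activity read by luminescent Caspase-Glo 3/7 after 30 min at room temperature.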

[11] = Caspase-3/7 induction in CHO-K1 cells by small molecules, qHTS cell viability counter screen (AID 1346979); further: nearly all actives have a fitted effect of over 35% in size
How it was run: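 CHO-K1 wt, 1,500 cells/well; 5hr pre-incubation 37C/5% CO2; compound pin transfer (DMSO); 16hr exposure; CellTiter-Fluor added, 1hr, fluorescence read.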

[12] = Caspase-3/7 induction in CHO-K1 cells by small molecules, qHTS assay (AID 1346980); further: nearly all actives have a fitted effect of over 15% in size
How it was run: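 Wild-type CHO-K1 cells exposed to compounds for 17hr at 37 C, 5% CO2. Caspase-3/7 activity then measured by Caspase-Glo 3/7 luminescence after 30min at room temperature.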

[13] = Caspase-3/7 induction in HepG2 cells by small molecules, qHTS cell viability counter screen (AID 1346981); further: series mostly up to about 92 µM; nearly all actives have a fitted effect of over 30% in size
How it was run: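 Multiplexed with the caspase-3/7 assay: HepG2 cells, 16 hr compound treatment, CellTiter-Fluor viability detection by fluorescence.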

[14] = qHTS assay to identify small molecule agonists or antagonists of the thyroid stimulating hormone receptor (TSHR) signaling pathway - wild type cell line counter screen (AID 1259384; calls by dose curve)
How it was run: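 Wild-type Hek293 cells, 800/well, 18 h at 37C, then compound with Ro20-1724 for 30 min RT. cAMP by HTRF (cAMP-d2/anti-cAMP cryptate), 1 h RT, fluorescence read. 15 concentrations, triplicates.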

[15] = biological target: Thyrotropin receptor (Homo sapiens) (UniProt P16473); test: qHTS assay to identify small molecule antagonists of the thyroid stimulating hormone receptor (TSHR) signaling pathway (AID 1259385; calls by dose curve; further: nearly all actives have a fitted effect of over 20% in size)
How it was run: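 TSHR-HEK293 cells (800/well) plated 18 h, then compounds with Ro20-1724 and TSH at 1.5 ng/mL final, 30 min at room temperature. cAMP quantified by HTRF (cAMP-d2/anti-cAMP-cryptate, 1 h); 15 concentrations in triplicate.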

[16] = biological target: Progesterone receptor (Homo sapiens) (UniProt P06401); test: qHTS assay to identify small molecule agonists of the progesterone receptor (PR) signaling pathway (AID 1346784; calls by dose curve; further: nearly all actives have a fitted effect of over 30% in size)
How it was run: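 HEK 293T PR-UAS-bla reporter cells, 2% charcoal-stripped FBS; 6 hr settle at 37C/5% CO2, compound (DMSO) 16 hr, LiveBLAzer B/G FRET substrate 2 hr RT, fluorescence intensity read.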

[17] = Human pregnane X receptor (PXR) small molecule agonists, qHTS cell viability counter screen (AID 1346977); further: nearly all actives have a fitted effect of over 50% in size
How it was run: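 Fluorescence read-out (CellTiter-Fluor) of viability in PXR-Luc HepG2 cells, multiplexed with the luciferase agonist read. Compounds in DMSO added after 5hr plating; 24hr total exposure at 37C, 5% CO2.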

[18] = qHTS assay to identify small molecule agonists of the estrogen receptor alpha (ER-alpha) signaling pathway in the presence of an antagonist - cell viability counter screen (AID 1259386);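 further: series mostly up to about 92 µM; cells exposed to compounds for 22 h at 37 °C before the viability read; nearly all actives have a fitted effect of over 30% in size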
How it was run: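 ICI-182,780 at 10.0nM final accompanies the compound titration (15 concentrations, 22hr, 37C) on VM7Luc4E2 cells. The CellTiter-Fluor fluorescence readout runs in the same wells as the luciferase assay.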

Measured: Potency

Sequence of Thyrotropin-releasing hormone receptor (Homo sapiens) (P34981 whole entry, looked up): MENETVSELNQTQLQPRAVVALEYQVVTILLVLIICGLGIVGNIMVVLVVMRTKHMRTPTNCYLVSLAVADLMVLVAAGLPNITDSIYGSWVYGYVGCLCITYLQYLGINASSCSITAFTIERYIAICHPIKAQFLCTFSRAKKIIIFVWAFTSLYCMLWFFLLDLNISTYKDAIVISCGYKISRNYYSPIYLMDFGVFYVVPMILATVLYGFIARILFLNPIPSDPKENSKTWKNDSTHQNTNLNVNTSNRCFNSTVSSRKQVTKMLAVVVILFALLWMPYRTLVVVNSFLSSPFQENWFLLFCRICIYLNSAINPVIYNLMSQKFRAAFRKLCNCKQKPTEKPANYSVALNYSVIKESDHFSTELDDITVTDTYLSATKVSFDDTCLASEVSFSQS
Sequence of Progesterone receptor (Homo sapiens) (P06401 whole entry, looked up): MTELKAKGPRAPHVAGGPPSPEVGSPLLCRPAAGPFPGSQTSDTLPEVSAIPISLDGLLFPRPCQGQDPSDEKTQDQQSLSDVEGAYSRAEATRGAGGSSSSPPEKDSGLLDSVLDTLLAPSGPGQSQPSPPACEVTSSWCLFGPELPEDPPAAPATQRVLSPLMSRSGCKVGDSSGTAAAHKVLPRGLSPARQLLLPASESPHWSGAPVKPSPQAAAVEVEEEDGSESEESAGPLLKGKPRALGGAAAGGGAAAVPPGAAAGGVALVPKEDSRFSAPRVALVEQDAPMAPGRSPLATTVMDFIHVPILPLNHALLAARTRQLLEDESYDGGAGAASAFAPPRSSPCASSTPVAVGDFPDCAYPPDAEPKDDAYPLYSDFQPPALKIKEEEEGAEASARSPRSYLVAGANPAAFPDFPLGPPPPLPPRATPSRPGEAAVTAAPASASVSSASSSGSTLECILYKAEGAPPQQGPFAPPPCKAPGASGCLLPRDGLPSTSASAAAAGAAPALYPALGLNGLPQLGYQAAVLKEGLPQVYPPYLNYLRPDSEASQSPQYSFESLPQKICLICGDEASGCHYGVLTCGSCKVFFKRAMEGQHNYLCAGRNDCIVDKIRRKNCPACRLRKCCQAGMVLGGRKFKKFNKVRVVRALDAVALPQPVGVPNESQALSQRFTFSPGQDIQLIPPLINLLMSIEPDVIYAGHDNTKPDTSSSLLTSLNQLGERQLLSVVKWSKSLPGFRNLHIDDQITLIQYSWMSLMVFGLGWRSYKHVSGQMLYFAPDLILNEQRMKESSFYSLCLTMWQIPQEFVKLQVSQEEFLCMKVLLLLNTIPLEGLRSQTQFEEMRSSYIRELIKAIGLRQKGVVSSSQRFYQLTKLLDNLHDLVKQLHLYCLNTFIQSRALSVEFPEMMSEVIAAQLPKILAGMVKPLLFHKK
Sequence of Thyrotropin receptor (Homo sapiens) (P16473 whole entry, looked up): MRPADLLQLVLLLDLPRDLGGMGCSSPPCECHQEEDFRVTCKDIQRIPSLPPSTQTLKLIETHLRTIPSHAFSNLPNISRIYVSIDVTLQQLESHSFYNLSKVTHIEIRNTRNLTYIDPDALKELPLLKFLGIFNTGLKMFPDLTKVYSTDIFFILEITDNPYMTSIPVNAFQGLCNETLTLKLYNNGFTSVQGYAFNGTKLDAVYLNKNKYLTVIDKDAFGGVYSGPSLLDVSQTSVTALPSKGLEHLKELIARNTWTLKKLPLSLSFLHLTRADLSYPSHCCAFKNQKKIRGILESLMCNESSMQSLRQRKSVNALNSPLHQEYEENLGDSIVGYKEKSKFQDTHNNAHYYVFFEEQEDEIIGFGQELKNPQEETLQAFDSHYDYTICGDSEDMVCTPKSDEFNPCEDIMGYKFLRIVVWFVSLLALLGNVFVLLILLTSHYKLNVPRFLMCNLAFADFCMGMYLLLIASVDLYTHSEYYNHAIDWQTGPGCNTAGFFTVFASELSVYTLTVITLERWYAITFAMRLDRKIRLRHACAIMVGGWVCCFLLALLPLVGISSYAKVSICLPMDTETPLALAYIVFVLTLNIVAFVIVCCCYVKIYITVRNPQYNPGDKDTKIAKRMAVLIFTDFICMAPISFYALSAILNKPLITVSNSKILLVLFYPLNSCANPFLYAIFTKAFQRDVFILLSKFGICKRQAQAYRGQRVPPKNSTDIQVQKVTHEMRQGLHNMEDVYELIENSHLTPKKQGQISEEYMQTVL

CCCCCCCCCCCCCBr
inactive: [1] | [2] | [3] | [4] | [5] | [6] | [7] | [8] | [9] | [10] | [11] | [12] | [13]

COc1c2occc2c(OC)c2c(=O)cc(C)oc12
inactive: [1] | [14] | [15] | [16] | [2] | [4] | [5] | [6] | [7] | [17] | [10] | [11] | [12] | [13]

Cc1cccc(Cl)c1
inactive: [1] | [14] | [15] | [16] | [2] | [4] | [5] | [6] | [7] | [8] | [9] | [17] | [10] | [12] | [13]

O=Cc1cc2ccccc2o1
inactive: [1] | [15] | [18] | [16] | [3] | [4] | [5] | [6] | [7] | [8] | [9] | [17] | [10] | [11] | [12]

O=NN(CCCl)C(=O)NC1CCCCC1
inactive: [1] | [14] | [16] | [3] | [4] | [5] | [6] | [7] | [8] | [9] | [17] | [10] | [11] | [12] | [13]

CCC(=O)CC
inactive: [1] | [16] | [4] | [5] | [6] | [7] | [8] | [9] | [17] | [10] | [12] | [13]

Cc1ccc(C)c([N+](=O)[O-])c1
inactive: [1] | [14] | [15] | [18] | [3] | [4] | [5] | [6] | [7] | [8] | [9] | [17] | [10] | [11] | [12] | [13]

C=Cc1ccc(C(C)(C)C)cc1
inactive: [1] | [14] | [15] | [18] | [16] | [3] | [4] | [5] | [6] | [7] | [8] | [9] | [17] | [10] | [11] | [12] | [13]

CC(O)COC(C)(C)C (stereo not drawn)
inactive: [1] | [14] | [15] | [16] | [2] | [4] | [5] | [6] | [7] | [8] | [9] | [17] | [10] | [11] | [12] | [13]

C=CCCCCCCCC
inactive: [1] | [14] | [15] | [16] | [3] | [4] | [5] | [7] | [8] | [9] | [17] | [10] | [12] | [13]

C=C(C)C1CC=C(C)C(=O)C1 (stereo not drawn)
inactive: [1] | [14] | [15] | [18] | [16] | [3] | [4] | [5] | [6] | [7] | [17] | [10] | [11] | [12] | [13]

CC(N)CCCC(C)(C)O (stereo not drawn)
inactive: [1] | [14] | [18] | [16] | [4] | [5] | [7] | [17] | [10] | [11] | [12] | [13]

CN1CCOC(c2ccccc2)c2ccccc2C1 (stereo not drawn)
inactive: [1] | [14] | [15] | [16] | [2] | [3] | [4] | [5] | [6] | [7] | [8] | [9] | [10] | [11] | [12] | [13]

OCC1(CO)COCOC1
inactive: [1] | [14] | [18] | [16] | [3] | [5] | [6] | [7] | [8] | [9] | [17] | [10] | [12] | [13]

CO[Si](CCCn1c(=O)n(CCC[Si](OC)(OC)OC)c(=O)n(CCC[Si](OC)(OC)OC)c1=O)(OC)OC
inactive: [1] | [15] | [18] | [16] | [4] | [5] | [6] | [7] | [8] | [9] | [10] | [11] | [12] | [13]

O=[N+]([O-])c1c(Cl)cc(Cl)cc1Cl
inactive: [1] | [14] | [18] | [16] | [3] | [4] | [5] | [7] | [8] | [9] | [17] | [10] | [11] | [12] | [13]
